Measured values reported in the supplement of paper PMC10338343.
± gives the standard deviation. In all, about 6,600 sequences were measured (“pre-steady-state target cleavage rate”: median about 0.07, highest 2% from about 0.72 on). Only a selection was taken, and the highest values are over-represented in it overall.

The sequences below were run on MIWI (PIWIL1) piRISC loaded with Kctd7 piRNA (30 nt) (assay: pre-steady-state target cleavage rate (min^-1); MIWI and MILI are mouse PIWI proteins and EfPiwi is from a freshwater sponge; tags in brackets are library labels; higher = faster piRNA-guided slicing of the target). Conditions: guide: Kctd7 piRNA 5'p-UGUUAAUCUCUCAGAGAAGGUGACAGUGAU; auxiliary factor: 500 nM mouse GTSF1.
Experimental: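 Cleave-'n-Seq: a library of target RNAs (target site embedded in constant flanks, ACAGCATTCCGCGTTAGTGATATCCG... 5' flank; DNA-blocked outside the site) at 0.1 nM was incubated with 1 nM active mouse MILI or MIWI piRISC (synthetic 5'-monophosphorylated piRNA guide) with or without 500 nM mouse GTSF1 at 33 °C for 1 min to 16 h. Uncleaved targets were sequenced and normalised to non-target controls, and the pooled three trials were fitted to a burst-and-steady-state model to give the pre-steady-state cleavage rate (min^-1; k3 is constrained to at most 1e-4). Sequence is the target site only; target names encode pairing extent (gX:gY) and contiguous / 1-mismatch / 2-mismatch / bulge geometry. Fits with R² ≤ 0 are excluded.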

| Sequence | pre-steady-state target cleavage rate |
| --- | --- |
| UAGACUGUCAGCCUUCUCUGAGAGAUUAACA | 0.231 ± 0.024 |
| UAGACUGUCACCUGUCUCUGAGAGAUUAACA | 0.561 ± 0.036 |
| UUCACUCGUCACCUUCUCUGAGAGAUUAACA | 0.78 ± 0.042 |
| UAGACUGUCACCUUCUCUGAGAGAUUUACA | 0.369 ± 0.049 |
| AUCACUGUCACCUUGUCUGAGAGAUUUUGA | 1.4 ± 0.36 |
| UUCACCUGUCACCUUCUCUGAGAGAUUAACA | 0.73 ± 0.033 |
| UACACGUCACCUUCUCUGAGAGAUUAACA | 0.737 ± 0.043 |
| UACUCUGUCACCAUCUCUGAGAGAUUAACA | 0.69 ± 0.036 |
| UAGUCUGUCACCUUGUCUGAGAGAUUUACA | 0.25 ± 0.045 |
| UAGUGACUCACCUUCUCUGAGAGGAUUAACA | 0.172 ± 0.015 |
| UAGAGUGACACCUUCUCUGAGAGAUUAACA | 0.55 ± 0.023 |
| AUCACUGUCAGGUUCUCUGAGAGAUUAACA | 0.653 ± 0.043 |
| UACACUGUCAACUUCUCUGAGAGAUUAACA | 0.796 ± 0.035 |
| UAGUGACAGACCCUUCUCUGAGAGAUUAACA | 0.0893 ± 0.016 |
| UAGUGACUCACCUUCUCUGAGAGAUAUACA | 0.143 ± 0.019 |
| UACACUGUCAGCUUCUCUGAGAGAUUAACA | 0.655 ± 0.027 |
| UAGACUGUCACCUUCUCUGAGAGAUUAAUA | 0.414 ± 0.035 |
| UAGACUGUCACCAUCUCUGAGAGAUUAACA | 0.741 ± 0.052 |
| UUCACUGUCACCUUCUCUGAGAGUUUAUCA | 0.27 ± 0.061 |
| UAGUCUGUCACCUUCACUGAGAGAUUUUGA | 0.176 ± 0.046 |
| UAGACUAUCACCUUCUCUGAGAGAUUAACA | 0.56 ± 0.026 |
| AUCACUGUCACCUUCACUGAGACAUUAACA | 0.252 ± 0.024 |
| UAGUGCGUCACCUUCUCUGAGAGAUUAACA | 0.623 ± 0.04 |
| UUCACUGUCACCUUCUCUGUGAGAUUUACA | 0.158 ± 0.027 |
| UAGUCUGUCACCAUCUCUGAGAGAUUAACA | 0.667 ± 0.038 |

| Sequence | pre-steady-state target cleavage rate |
| --- | --- |
| UAGUCUGUCACAUUCUCUGAGAGAUUAACA | 0.607 ± 0.03 |
| UUCACUGUGACCUUCUCUGAGAGAUUAUGA | 0.119 ± 0.021 |
| UAGACUGUACCUUCUCUGAGAGAUUAACA | 0.572 ± 0.044 |
| UUCAACUGUCACCUUCUCUGAGAGAUUAACA | 0.733 ± 0.039 |
| AUCACUGUCACCAUCUCUGUGAGAUUAACA | 0.259 ± 0.021 |
| UGCACUGUCACCUUCUCUGAGAGAUUAACA | 0.726 ± 0.039 |
| UAGUGUGACACCUUCUCUGAGAGAUUAUGA | 0.0202 ± 0.0074 |
| UAGUGUGUCACCUUCUCUGAGAGUUUAUCA | 0.232 ± 0.056 |
| UAGUGACAGUCCUUCUCUGAGGGAUUAACA | 0.0348 ± 0.0076 |
| UUGACUGUCUCCUUCUCUGAGAGAUUAACA | 0.746 ± 0.04 |
| UAGACUGUCACCUUCUCUGAGAGAUUAAA | 0.141 ± 0.018 |
| AACACUGUCUCCUUCUCUGAGAGAUUAACA | 0.738 ± 0.039 |
| UAGACUGUCACCUUCUCUGAGAGAUAAUCA | 0.0918 ± 0.018 |
| AUGACUGUCACCAUCUCUGAGAGAUUAACA | 0.817 ± 0.06 |
| UAGUCUGUCAACUUCUCUGAGAGAUUAACA | 0.593 ± 0.024 |
| UUAACUGUCACCUUCUCUGAGAGAUUAACA | 0.581 ± 0.022 |
| AUCACUGUUACCUUCUCUGAGAGAUUAACA | 0.553 ± 0.033 |
| UAGUGUCUCACCUUCUCUGAGAGAUUAUCA | 0.239 ± 0.033 |
| UUACUGUCACCUUCUCUGAGAGAUUAACA | 0.743 ± 0.041 |
| AUCACUGUCACCUUCACUGAGAGAUUUACA | 0.511 ± 0.082 |
| UAGUGACUCACCUUGUCUGUGAGAUUAACA | 0.0416 ± 0.0061 |
| UAGUGACAGUGGAAGUCUGAGAUAUUAACA | < 0.0001 |
| UAGACUGUCACCUUGUCUGAGAGAUUUUGA | 0.234 ± 0.066 |
| UAGAGAGUCACCUUCUCUGAGAGAUUAACA | 0.797 ± 0.035 |
| UAGUGACAGACCUUCACUGAGAGAUAAACA | 0.0224 ± 0.007 |

| Sequence | pre-steady-state target cleavage rate |
| --- | --- |
| AUCACUGUCACCUUUCUGAGAGAUUAACA | 0.532 ± 0.025 |
| UAGACUGUCACCUUCUCUGAGAGCAUUAACA | 0.38 ± 0.025 |
| UUGACUGUCACCUUCUCUGUGAGAUUAACA | 0.267 ± 0.011 |
| UAGUGUGUGACCUUCUCUGUGAGAUUAACA | 0.206 ± 0.016 |
| AUCACUCUCACCUUCUCUGAGAGAUUAUGA | 0.049 ± 0.018 |
| UUCACUGUCUCGUUCUCUGAGAGAUUAACA | 0.631 ± 0.035 |
| UUCUCUGUCACGUUCUCUGAGAGAUUAACA | 0.564 ± 0.026 |
| UACACUGUCACCUUUCUCUGAGAGAUUAACA | 0.575 ± 0.029 |
| AUCAGUGUCACCUUGUCUGAGAGAUUAACA | 0.209 ± 0.029 |
| UAGUGACUCACCUUCUCUGAGAGAAUAAGA | 0.02 ± 0.0073 |
| AUCACUCACACCUUCUCUGAGAGAUUAACA | 0.587 ± 0.027 |
| AACACUGUCACCAUCUCUGAGAGAUUAACA | 0.77 ± 0.035 |
| UAGUGUGUCAGCUUCUCUGAGAGAUUAAGA | 0.0938 ± 0.015 |
| UACACUCUCACCUUCUCUGAGUGAUUAACA | 0.0216 ± 0.0064 |
| UUCACUGUCACCUUCUCUCUGAGAUUAACA | 0.0263 ± 0.0076 |
| UACACUGUUACCUUCUCUGAGAGAUUAACA | 0.441 ± 0.024 |
| UAGUGUGUCACGAACUCUGAGAGAUUAACA | 0.0752 ± 0.0083 |
| UUCACUGUCACCUUGUCUGAGUGAUUAACA | 0.0394 ± 0.0054 |
| UAGUCUGUCACCUUCUCAGAGAGAUUUUGA | 0.0587 ± 0.02 |
| UACACCUGUCACCUUCUCUGAGAGAUUAACA | 0.79 ± 0.051 |
| AUCCUGUCACCUUCUCUGAGAGAUUAACA | 0.744 ± 0.052 |
| UAUACUGUCACCUUCUCUGAGAGAUUAACA | 0.767 ± 0.047 |
| UAGUCUGUCACUUUCUCUGAGAGAUUAACA | 0.642 ± 0.023 |
